Test results published in PubChem BioAssay (NCI).
The panel holds about 83,000 compounds, 20% with a hit somewhere; the sample as a whole holds those more often.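 A percent growth of 40 corresponds to 60% growth inhibition; 0 means no net growth; -100 means all cells died. Active threshold: below 10.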 Activity calls are given as the source filed them.

Assays:
Assay in all cases: NCI-60 one-dose screen, 48 h (100 = growth as untreated, 0 = no growth, -100 = all killed)
Settings in all cases: 10 µM unless noted
BT-549 breast = test system: BT-549 breast
MDA-MB-435 melanoma = test system: MDA-MB-435 melanoma
SW-620 colon = test system: SW-620 colon
MCF7 breast = test system: MCF7 breast
HCT-116 colon = test system: HCT-116 colon
HCC-2998 colon = test system: HCC-2998 colon
KM12 colon = test system: KM12 colon

Measured: growth

CCCC(=O)NC(c1ccc2c(c1)OC(F)(F)O2)c1cc(C)c2cccnc2c1O (configuration not stated)
inactive: BT-549 breast 37.9% | MDA-MB-435 melanoma 22.9% | SW-620 colon 30.3% | MCF7 breast 24.1% | HCT-116 colon 26.2% | HCC-2998 colon 53.3% | KM12 colon 21.4%

N[C@@H](Cc1cn(-c2ccnc3ccccc23)nn1)C(=O)O
inactive: BT-549 breast 118% | MDA-MB-435 melanoma 106% | SW-620 colon 104% | MCF7 breast 101% | HCT-116 colon 104% | HCC-2998 colon 104%

CCN1C(=S)N(CC)C2C1NN=C1SC(c3ccccc3)=CC(=O)N12 (configuration not stated)
inactive: BT-549 breast 106% | MDA-MB-435 melanoma 59% | SW-620 colon 111% | MCF7 breast 95.4% | HCT-116 colon 104% | HCC-2998 colon 111% | KM12 colon 94.3%

COc1ccccc1C(=O)CSc1nc(Nc2ccc(S(N)(=O)=O)cc2)c2ccccc2n1
inactive: BT-549 breast 111% | MDA-MB-435 melanoma 90.4% | SW-620 colon 98.1% | MCF7 breast 44.6% | HCT-116 colon 77% | HCC-2998 colon 103% | KM12 colon 78.4%

CS(=O)(=O)c1ccc(-c2nc3ccccn3c2/C=N/Nc2nc(-c3ccc(Br)cc3)cs2)cc1
inactive: BT-549 breast 114% | MDA-MB-435 melanoma 97.2% | SW-620 colon 98.2% | MCF7 breast 92.4% | HCT-116 colon 101% | HCC-2998 colon 120% | KM12 colon 101%

CN1CCN(Cc2ccc(NC(=O)c3cncc(C#Cc4cnc5ccc(N6CCSCC6)nn45)c3)cc2C(F)(F)F)CC1
active: MDA-MB-435 melanoma -73.4% | SW-620 colon -3.56% | MCF7 breast -59.7% | HCT-116 colon -51.8% | HCC-2998 colon -51.2% | KM12 colon -22.5%
inactive: BT-549 breast 40.5%

N#Cc1c(-c2ccc(Cl)cc2)nc(SCc2ccccc2)nc1N1CCNCC1
active: SW-620 colon -50.2% | MCF7 breast 8.71% | HCT-116 colon -74.3% | HCC-2998 colon -37.3%
inactive: BT-549 breast 90.5% | MDA-MB-435 melanoma 71.4% | KM12 colon 39.6%

Clc1ccc2oc3c(NCCCn4ccnc4)c4ccccc4nc3c2c1
active: MCF7 breast 8.8%
inactive: BT-549 breast 76.9% | MDA-MB-435 melanoma 26.7% | SW-620 colon 16.9% | HCT-116 colon 11.2% | HCC-2998 colon 55.2% | KM12 colon 30.9%

O=C(N/N=C/c1cccs1)c1[nH]c2ccc(Br)cc2c1-c1ccccc1
active: BT-549 breast -14.2% | MDA-MB-435 melanoma -26.1% | MCF7 breast 8.78% | HCT-116 colon -33.7% | KM12 colon 6.37%
inactive: SW-620 colon 22.8% | HCC-2998 colon 24.1%

O=C(N/N=C/c1ccc([N+](=O)[O-])o1)c1[nH]c2ccc(Br)cc2c1-c1ccccc1
active: BT-549 breast -32.1% | MDA-MB-435 melanoma -40.8% | MCF7 breast 7.95% | HCT-116 colon -8.73% | HCC-2998 colon 2.07%
inactive: SW-620 colon 10.5% | KM12 colon 15.3%

CN(C)S(=O)(=O)c1oc(-c2ccccc2)nc1C#N
active: SW-620 colon 0.559%
inactive: BT-549 breast 64.4% | MDA-MB-435 melanoma 78.9% | MCF7 breast 39.4% | HCT-116 colon 61.3% | HCC-2998 colon 108% | KM12 colon 92.9%

NS(=O)(=O)c1ccc(Nc2nc(Nc3ccccc3)nc(-n3nc(-c4ccccc4)cc3-c3ccccc3)n2)cc1
inactive: BT-549 breast 52.7% | MDA-MB-435 melanoma 26.9% | SW-620 colon 38.2% | HCT-116 colon 10.5% | HCC-2998 colon 43.1%
active: MCF7 breast 6.85% | KM12 colon 9.22%

Oc1c(Cl)cc(Cl)c2ccc(CN3CCCCC3)nc12
inactive: BT-549 breast 89.1% | MDA-MB-435 melanoma 42.1% | SW-620 colon 30.4% | MCF7 breast 28.9% | HCT-116 colon 21.3% | HCC-2998 colon 65% | KM12 colon 30.7%

CN(C)c1ccc(/C=C2\Cc3c(F)ccc(Br)c3C2=O)cc1
inactive: BT-549 breast 117% | MDA-MB-435 melanoma 92.7% | SW-620 colon 89.9% | MCF7 breast 39.8% | HCT-116 colon 98.5% | HCC-2998 colon 104% | KM12 colon 93.1%

N=C1CC(=O)NN1C(=O)CSc1nc2sc3c(c2c(=O)n1-c1ccc(Cl)cc1)CCCC3
inactive: BT-549 breast 102% | MDA-MB-435 melanoma 106% | SW-620 colon 98% | MCF7 breast 91.8% | HCT-116 colon 99% | HCC-2998 colon 116% | KM12 colon 104%

NS(=O)(=O)c1ccc(Nc2nc(SCC(=O)c3ccc(Cl)cc3)nc3ccccc23)cc1
inactive: BT-549 breast 112% | MDA-MB-435 melanoma 97.5% | SW-620 colon 93.3% | MCF7 breast 83% | HCT-116 colon 101% | HCC-2998 colon 123% | KM12 colon 87%

Cc1nc(-c2cc3ccccc3oc2=O)ccc1C(=O)/C=C/c1ccc(Cl)c(Cl)c1
inactive: BT-549 breast 108% | MDA-MB-435 melanoma 103% | SW-620 colon 101% | MCF7 breast 86.3% | HCT-116 colon 103% | HCC-2998 colon 107% | KM12 colon 103%

OC1CCN(CCCOc2c3ccccc3nc3c2oc2ccc(Cl)cc23)CC1
inactive: BT-549 breast 57.1% | HCT-116 colon 15.9% | HCC-2998 colon 21.9%
active: MDA-MB-435 melanoma -40.6% | SW-620 colon 2.39% | MCF7 breast 2.99% | KM12 colon 1.06%

Nc1cc(-c2c[nH]c3ccc(Cl)cc23)nc2cc(-c3c[nH]c4ccc(Cl)cc34)nn12
inactive: BT-549 breast 87.5% | MDA-MB-435 melanoma 57.7% | SW-620 colon 15.7% | MCF7 breast 14.4% | HCT-116 colon 27.7% | HCC-2998 colon 20.1% | KM12 colon 12.7%

O=C(N/N=C/c1ccco1)c1[nH]c2ccc(Br)cc2c1-c1ccccc1
inactive: SW-620 colon 24.8% | MCF7 breast 10.7% | HCC-2998 colon 23% | KM12 colon 12.8%
active: BT-549 breast -17.1% | MDA-MB-435 melanoma 0.898% | HCT-116 colon -12.9%

COc1ccc(-c2csc(N/N=C/c3c(-c4ccc(S(C)(=O)=O)cc4)nc4ccccn34)n2)cc1
inactive: BT-549 breast 115% | MDA-MB-435 melanoma 101% | SW-620 colon 107% | MCF7 breast 89.1% | HCT-116 colon 104% | HCC-2998 colon 115% | KM12 colon 103%

CN(C)CCCNc1c2ccccc2nc2c1oc1ccc(Cl)cc12
active: SW-620 colon 9.93% | MCF7 breast -25.7% | HCC-2998 colon -43.7%
inactive: BT-549 breast 57.9% | MDA-MB-435 melanoma 33.5% | HCT-116 colon 22.5% | KM12 colon 25.5%

COc1cc(/C=C/C(=O)c2ccc(F)cc2)ccc1Oc1nc(NCCO)nc(N2CCOCC2)n1
active: SW-620 colon 0.783%
inactive: BT-549 breast 86.3% | MDA-MB-435 melanoma 48% | MCF7 breast 10.2% | HCT-116 colon 11.3% | HCC-2998 colon 103% | KM12 colon 27.3%

COC1CCN(Cc2ccc3c(NNC(=O)c4cnccn4)nc4cc(F)ccc4n23)C1 (configuration not stated)
inactive: BT-549 breast 51.7% | MDA-MB-435 melanoma 37.2% | SW-620 colon 24% | MCF7 breast 14% | HCC-2998 colon 59.9% | KM12 colon 22.6%
active: HCT-116 colon 4.53%

N#Cc1nc(-c2ccccc2)oc1S(N)(=O)=O
inactive: BT-549 breast 67.6% | MDA-MB-435 melanoma 42.5% | SW-620 colon 21.1% | MCF7 breast 30.9% | HCT-116 colon 46.8% | HCC-2998 colon 110% | KM12 colon 83.9%

O=C1NC(=C(Cl)Cl)/C(=N/S(=O)(=O)N2CCCCC2CC2(C(F)(F)F)N=N2)N1 (configuration not stated)
active: SW-620 colon -82.2% | MCF7 breast 9.63% | HCT-116 colon -28.8% | HCC-2998 colon 5.46% | KM12 colon 9.36%
inactive: BT-549 breast 68% | MDA-MB-435 melanoma 41.6%

C/C(=N\NC(N)=O)c1c(O)sc(=O)[nH]c1=O
inactive: BT-549 breast 95.3% | MDA-MB-435 melanoma 104% | SW-620 colon 97.5% | MCF7 breast 93.4% | HCT-116 colon 91% | HCC-2998 colon 110% | KM12 colon 100%

CCOC(=O)c1csc(NC(=O)CSc2nc3sc4c(c3c(=O)n2-c2ccc(Cl)cc2)CCCC4)n1
inactive: BT-549 breast 99% | MDA-MB-435 melanoma 93.6% | SW-620 colon 103% | MCF7 breast 84.3% | HCT-116 colon 105% | HCC-2998 colon 121% | KM12 colon 109%

O=C(CCCN1C(=O)/C(=C/c2ccccc2F)SC1=S)N1CCOCC1
inactive: BT-549 breast 114% | MDA-MB-435 melanoma 82.7% | SW-620 colon 95.2% | MCF7 breast 56.9% | HCT-116 colon 88.7% | HCC-2998 colon 119% | KM12 colon 85.4%

C=CCn1c(SCC(=O)c2ccc(Br)cc2)nnc1-c1c[nH]c2ccccc12
inactive: BT-549 breast 106% | MDA-MB-435 melanoma 108% | SW-620 colon 110% | MCF7 breast 97.9% | HCT-116 colon 93.5% | HCC-2998 colon 104% | KM12 colon 102%

Nc1c(C(=O)c2ccc(Br)cc2)oc2nc(-c3cnccn3)cc(-c3cccs3)c12
inactive: BT-549 breast 103% | MDA-MB-435 melanoma 102% | SW-620 colon 98.8% | MCF7 breast 77.6% | HCT-116 colon 96.8% | HCC-2998 colon 113% | KM12 colon 99.8%

COc1cc(/C=C/C(=O)c2ccc(C)cc2)ccc1Oc1nc(NCCO)nc(N2CCOCC2)n1
inactive: MDA-MB-435 melanoma 33.1% | HCC-2998 colon 93.8% | KM12 colon 20.2%
active: BT-549 breast -58.8% | SW-620 colon 3.05% | MCF7 breast 9.07% | HCT-116 colon -77.2%

Cc1sc2c(c1C)c(=O)nc1c(-c3nc(-c4ccc(F)cc4)no3)n[nH]n12
inactive: BT-549 breast 102% | MDA-MB-435 melanoma 105% | SW-620 colon 111% | MCF7 breast 89.7% | HCT-116 colon 103% | HCC-2998 colon 104% | KM12 colon 106%

CCCCCCNC(=O)Oc1ccc(/C(=C(/C)c2ccccc2)c2ccc(OCCN3CCCCCC3)cc2)cc1
active: SW-620 colon -35.2%
inactive: BT-549 breast 66.7% | MDA-MB-435 melanoma 49.6% | MCF7 breast 13.6% | HCT-116 colon 23.8% | HCC-2998 colon 56.7% | KM12 colon 32.3%
